Data: PubChem BioAssay (NCATS)
Several values for one entry are separate records, joined by “and”; a condition that tells them apart may be missing. Equal entries are not always repeated. Inconclusive results are not listed. Some structures have more than one record in an assay (separate samples or runs), and their calls can disagree. Some of the results follow. Activity calls are given as the source filed them. Unless noted, the call rests on the fitted dose curve; in most records, active means well fitted curve in the direction sought with a large enough effect; inconclusive means small, poorly fitted or top-dose-only effect, or another doubt; inactive means no such curve, though single readings can be large; an effect the other way counts as inactive or inconclusive.

What was measured:
[1] = qHTS for Inhibitors of Plasmodium falciparum (DD2) proliferation (AID 504314); further: potency means the concentration at half of the fitted maximal effect;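 on activity, negative = inhibition: parasite DNA measured by SYBR Green fluorescence after red cell lysis; plate controls were DMSO vehicle for no effect and artemisinin wells for full effect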; details: P. falciparum Dd2 in erythrocytes, SYBR Green growth, 72 h; series mostly up to 6.11 µM
Summary of the method: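 P. falciparum Dd2 is grown in erythrocytes with test compound for 72 h at 37C under 5% CO2. Growth is scored by SYBR Green I fluorescence after detergent lysis, relative to artemisinin (0.29 uM) and DMSO controls.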

[2] = qHTS for Inhibitors of Plasmodium falciparum (GB4) proliferation (AID 504315); further: nearly all actives have a fitted effect of over 50% in size; further: potency means the concentration at half of the fitted maximal effect;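 on activity change, negative = inhibition: 0% = DMSO vehicle and -100% = 0.29 µM artemisinin control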; details: P. falciparum GB4 in erythrocytes, SYBR Green DNA, 72 h; series mostly up to 6.7 µM
Summary of the method: (§1)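 Parasite growth measured as SYBR Green DNA fluorescence (ex 485, em 535 nm) after overnight lysis following 72 h culture at 37 °C, 0.3% parasitemia, 2.5% hematocrit. Values normalized against DMSO and 0.29 uM artemisinin controls, with plate-stack correction.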

[3] = qHTS for Inhibitors of Plasmodium falciparum (7G8) proliferation (AID 504316); further: nearly all actives have a fitted effect of over 65% in size; further: potency means the concentration at half of the fitted maximal effect;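 on activity change, negative = inhibition: 0% = DMSO vehicle and -100% = 0.29 µM artemisinin full kill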; details: P. falciparum 7G8 in erythrocytes, SYBR Green DNA, 72 h; series mostly up to 6.7 µM
Summary of the method: as §1

[4] = molecular target: Atrial natriuretic peptide receptor 1 (Homo sapiens) (UniProt P16066); assay: Natriuretic polypeptide receptor (hNpr1) antagonism - Pilot CMLD screen (AID 1347052; calls by dose curve;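 further: HEK293 cells with hNpr1 stimulated by hNppA peptide at 0.1 nM; cGMP level read as GloSensor luciferase luminescence after agonist stimulation; on the % scale 0 is the no-effect control and ±100 the full control effect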); details: HEK293 hNpr1 GloSensor cGMP luminescence, ANP-stimulated; series mostly up to 9.22 µM
Sequence of Atrial natriuretic peptide receptor 1 (Homo sapiens) (P16066 whole entry, looked up): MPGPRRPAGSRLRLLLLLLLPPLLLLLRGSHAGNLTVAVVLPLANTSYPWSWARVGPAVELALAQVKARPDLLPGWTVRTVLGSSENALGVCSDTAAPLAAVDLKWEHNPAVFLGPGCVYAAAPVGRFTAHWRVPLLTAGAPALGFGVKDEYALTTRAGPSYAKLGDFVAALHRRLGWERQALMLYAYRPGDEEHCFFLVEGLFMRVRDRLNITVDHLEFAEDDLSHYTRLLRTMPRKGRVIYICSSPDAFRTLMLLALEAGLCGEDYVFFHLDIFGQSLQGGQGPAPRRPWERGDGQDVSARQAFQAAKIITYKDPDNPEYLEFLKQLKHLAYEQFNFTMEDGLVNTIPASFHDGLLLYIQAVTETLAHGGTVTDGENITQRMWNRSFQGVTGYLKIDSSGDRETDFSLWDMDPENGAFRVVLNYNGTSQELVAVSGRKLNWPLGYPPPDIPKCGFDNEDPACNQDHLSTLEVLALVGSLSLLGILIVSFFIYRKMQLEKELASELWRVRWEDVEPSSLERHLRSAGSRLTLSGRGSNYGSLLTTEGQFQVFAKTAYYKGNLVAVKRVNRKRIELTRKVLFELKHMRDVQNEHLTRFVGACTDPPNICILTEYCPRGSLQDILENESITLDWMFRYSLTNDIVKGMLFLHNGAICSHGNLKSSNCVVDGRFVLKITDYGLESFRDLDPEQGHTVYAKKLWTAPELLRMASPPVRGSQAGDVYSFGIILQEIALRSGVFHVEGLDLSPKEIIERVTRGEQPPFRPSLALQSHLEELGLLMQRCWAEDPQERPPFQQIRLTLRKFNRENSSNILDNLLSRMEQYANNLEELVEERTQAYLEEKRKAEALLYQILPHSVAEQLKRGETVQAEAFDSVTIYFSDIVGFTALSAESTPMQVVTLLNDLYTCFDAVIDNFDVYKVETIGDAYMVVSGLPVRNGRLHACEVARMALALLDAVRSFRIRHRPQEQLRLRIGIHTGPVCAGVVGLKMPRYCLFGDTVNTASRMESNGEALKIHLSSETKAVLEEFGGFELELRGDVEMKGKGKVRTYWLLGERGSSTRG

[5] = qHTS for Inhibitors of Plasmodium falciparum (HB3) proliferation (AID 504318);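 further: 0% = DMSO vehicle and -100% = artemisinin control; nearly all actives have a fitted effect of over 60% in size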; details: P. falciparum HB3 in erythrocytes, SYBR Green DNA, 72 h; series mostly up to 7.21 µM
Summary of the method: as §1

[6] = qHTS for Inhibitors of Plasmodium falciparum (CP250) proliferation (AID 504320);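 further: plate controls were DMSO vehicle for no effect and 0.29 µM artemisinin control for full effect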; details: P. falciparum CP250 in erythrocytes, SYBR Green DNA, 72 h; series mostly up to 6.7 µM
Summary of the method: as §1

[7] = molecular target: Rap guanine nucleotide exchange factor 3 (Homo sapiens) (UniProt O95398); assay: Confirmatory qHTS for antagonist of cAMP-regulated guanine nucleotide exchange factor 3 (EPAC1) (AID 1645880); details: EPAC1 Rap1B-BODIPY-GDP exchange, fluorescence; series mostly up to 115 µM;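 further: plate controls were DMSO only for no effect and full effect of the ATA control for full effect; nearly all actives have a fitted effect of over 55% in size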
Sequence of Rap guanine nucleotide exchange factor 3 (Homo sapiens) (O95398 whole entry, looked up): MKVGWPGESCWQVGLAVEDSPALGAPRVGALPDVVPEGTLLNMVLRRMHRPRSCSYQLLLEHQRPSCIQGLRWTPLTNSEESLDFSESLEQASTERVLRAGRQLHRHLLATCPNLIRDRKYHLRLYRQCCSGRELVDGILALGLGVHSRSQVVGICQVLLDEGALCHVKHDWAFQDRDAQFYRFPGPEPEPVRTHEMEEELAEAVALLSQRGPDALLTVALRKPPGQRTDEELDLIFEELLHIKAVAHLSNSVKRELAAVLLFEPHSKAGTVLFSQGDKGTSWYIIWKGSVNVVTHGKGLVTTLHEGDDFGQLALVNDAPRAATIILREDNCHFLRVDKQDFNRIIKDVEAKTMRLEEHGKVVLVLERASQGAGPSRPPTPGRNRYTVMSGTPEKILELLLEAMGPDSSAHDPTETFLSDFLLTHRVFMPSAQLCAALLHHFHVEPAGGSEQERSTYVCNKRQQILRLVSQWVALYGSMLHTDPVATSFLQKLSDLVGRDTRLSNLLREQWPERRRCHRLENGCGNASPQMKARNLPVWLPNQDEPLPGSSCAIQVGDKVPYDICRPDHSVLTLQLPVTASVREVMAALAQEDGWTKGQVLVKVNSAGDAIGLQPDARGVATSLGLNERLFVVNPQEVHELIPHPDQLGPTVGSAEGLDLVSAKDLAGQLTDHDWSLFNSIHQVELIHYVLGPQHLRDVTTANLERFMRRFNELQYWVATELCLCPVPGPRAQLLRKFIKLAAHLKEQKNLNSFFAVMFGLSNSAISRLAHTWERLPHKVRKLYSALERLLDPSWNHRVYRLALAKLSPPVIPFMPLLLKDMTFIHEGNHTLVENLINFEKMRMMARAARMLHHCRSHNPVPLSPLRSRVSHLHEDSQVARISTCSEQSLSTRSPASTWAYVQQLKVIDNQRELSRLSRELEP
Summary of the method: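 Released BODIPY-GDP fluoresces less than Rap1-bound BODIPY-GDP; the signal is followed at 480/540 nm at 5-min intervals over 30 min, after 5 min at room temperature. Reactions contain 100 nM EPAC1, 250 nM RAP1B-BODIPY-GDP and 50 uM GDP; results are normalized to ATA and DMSO.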

[8] = molecular target: Rap guanine nucleotide exchange factor 3 (Homo sapiens) (UniProt O95398); assay: Confirmatory qHTS for agonist of cAMP-regulated guanine nucleotide exchange factor 3 (EPAC1) (AID 1645881); details: EPAC1 Rap1B BODIPY-GDP exchange fluorescence, 100% = cAMP control response; series mostly up to 154 µM;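 further: EPAC1 catalysed release of BODIPY-GDP from Rap1B seen as fluorescence loss; nearly all actives have a fitted effect of over 75% in size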
[9] = molecular target: Rap guanine nucleotide exchange factor 4 (Homo sapiens) (UniProt Q8WZA2); assay: Confirmatory qHTS for agonist of cAMP-regulated guanine nucleotide exchange factor 4 (EPAC2) (AID 1645884); details: EPAC2 GEF activity, Rap1B-BODIPY-GDP fluorescence, percent relative to cAMP agonist control; series mostly up to 154 µM;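 further: nucleotide exchange releases bodipy-GDP from Rap1 and this lowers its fluorescence; on the % scale 0 is the no-effect control and ±100 the full control effect; nearly all actives have a fitted effect of over 65% in size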
Sequence of Rap guanine nucleotide exchange factor 4 (Homo sapiens) (Q8WZA2 whole entry, looked up): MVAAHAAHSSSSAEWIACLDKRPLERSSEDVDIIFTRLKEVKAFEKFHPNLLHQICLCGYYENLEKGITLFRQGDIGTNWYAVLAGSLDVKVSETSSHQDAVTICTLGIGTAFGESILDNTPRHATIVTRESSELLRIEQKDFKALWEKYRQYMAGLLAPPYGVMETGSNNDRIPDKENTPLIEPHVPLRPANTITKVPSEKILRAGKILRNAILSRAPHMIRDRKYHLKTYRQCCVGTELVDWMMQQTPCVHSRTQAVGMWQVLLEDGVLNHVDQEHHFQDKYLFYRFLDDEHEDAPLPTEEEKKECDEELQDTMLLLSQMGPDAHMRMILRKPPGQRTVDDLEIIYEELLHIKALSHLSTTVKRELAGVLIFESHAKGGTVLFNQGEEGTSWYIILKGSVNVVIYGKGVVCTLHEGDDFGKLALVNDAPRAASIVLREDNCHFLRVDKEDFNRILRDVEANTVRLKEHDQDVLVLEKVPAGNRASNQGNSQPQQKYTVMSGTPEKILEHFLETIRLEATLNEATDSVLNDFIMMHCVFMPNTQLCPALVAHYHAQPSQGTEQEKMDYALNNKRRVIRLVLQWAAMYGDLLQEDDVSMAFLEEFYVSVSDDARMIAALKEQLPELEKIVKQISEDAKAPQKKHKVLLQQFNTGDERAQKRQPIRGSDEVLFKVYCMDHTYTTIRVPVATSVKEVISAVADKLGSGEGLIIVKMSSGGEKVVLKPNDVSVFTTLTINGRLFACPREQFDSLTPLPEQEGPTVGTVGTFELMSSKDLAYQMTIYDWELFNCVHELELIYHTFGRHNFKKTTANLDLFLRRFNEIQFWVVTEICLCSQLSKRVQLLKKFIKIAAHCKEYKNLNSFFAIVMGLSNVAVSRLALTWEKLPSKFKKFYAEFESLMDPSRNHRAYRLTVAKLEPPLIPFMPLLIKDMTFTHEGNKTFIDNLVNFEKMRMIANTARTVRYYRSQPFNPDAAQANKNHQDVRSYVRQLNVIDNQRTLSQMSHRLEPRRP

[10] = molecular target: Rap guanine nucleotide exchange factor 4 (Homo sapiens) (UniProt Q8WZA2); assay: Confirmatory qHTS for antagonist of cAMP-regulated guanine nucleotide exchange factor 4 (EPAC2) (AID 1645885); details: EPAC2 Rap1B-BODIPY-GDP exchange fluorescence, biochemical; series mostly up to 114 µM; further: on the % scale 0 is the no-effect control and ±100 the full control effect; nearly all actives have a fitted effect of over 25% in size
[11] = molecular target: Rap guanine nucleotide exchange factor 3 (Homo sapiens) (UniProt O95398); assay: Counterscreen qHTS for antagonist of cAMP-regulated guanine nucleotide exchange factor 3 (EPAC1) (AID 1645888); details: Rap1B-BODIPY-GDP nucleotide exchange, fluorescence; series mostly up to 154 µM; further: % of control where 0% means no effect
Summary of the method: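 Measured: fluorescence of BODIPY-GDP bound to Rap1B, which falls as exchange proceeds. Conditions include 50 uM competing GDP, 5 and 30 min reads, and a later cAMP challenge for antagonist detection.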

[12] = molecular target: Tyrosyl-DNA phosphodiesterase 1 (Homo sapiens) (UniProt Q9NUW8); assay: Confirmation Assay for Inhibitors of Tyrosyl-DNA Phosphodiesterase (TDP1) (AID 489007); details: recombinant human TDP1 enzymatic activity, dose-response; further: potency means the concentration at half of the fitted maximal effect; nearly all actives have a fitted effect of over 40% in size
Sequence of Tyrosyl-DNA phosphodiesterase 1 (Homo sapiens) (Q9NUW8 whole entry, looked up): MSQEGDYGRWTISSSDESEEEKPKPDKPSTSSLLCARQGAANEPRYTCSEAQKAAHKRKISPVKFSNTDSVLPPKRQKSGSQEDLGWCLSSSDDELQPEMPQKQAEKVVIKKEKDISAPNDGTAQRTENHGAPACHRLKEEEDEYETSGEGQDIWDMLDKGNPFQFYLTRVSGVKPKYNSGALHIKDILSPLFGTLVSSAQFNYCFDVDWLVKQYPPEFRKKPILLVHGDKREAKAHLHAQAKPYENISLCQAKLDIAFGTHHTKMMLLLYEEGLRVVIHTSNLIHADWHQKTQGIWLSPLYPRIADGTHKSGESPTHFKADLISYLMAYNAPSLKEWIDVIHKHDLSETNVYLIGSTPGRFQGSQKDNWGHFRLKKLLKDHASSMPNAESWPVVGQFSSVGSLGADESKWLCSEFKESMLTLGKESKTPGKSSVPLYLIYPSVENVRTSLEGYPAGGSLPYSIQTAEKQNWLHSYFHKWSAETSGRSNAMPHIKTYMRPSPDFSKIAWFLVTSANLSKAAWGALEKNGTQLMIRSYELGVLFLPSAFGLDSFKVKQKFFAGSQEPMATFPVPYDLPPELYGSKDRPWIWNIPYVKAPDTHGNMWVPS
Summary of the method: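 Loss of AlphaScreen signal reports Tdp1 cleavage of a dual-labelled DNA substrate. Conditions: 1 nM E. coli-derived enzyme, 15 nM substrate, 15 min compound preincubation, 5 min reaction, 10 min bead incubation, all at room temperature.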

[13] = molecular target: Vitamin D3 receptor (Homo sapiens) (UniProt P11473); assay: qHTS for Inhibitors of the vitamin D receptor (VDR): Hit Validation in Primary Screen (AID 602199); details: VDR-coactivator inhibition assay, qHTS confirmation; further: potency means the concentration at half of the fitted maximal effect
Sequence of Vitamin D3 receptor (Homo sapiens) (P11473 whole entry, looked up): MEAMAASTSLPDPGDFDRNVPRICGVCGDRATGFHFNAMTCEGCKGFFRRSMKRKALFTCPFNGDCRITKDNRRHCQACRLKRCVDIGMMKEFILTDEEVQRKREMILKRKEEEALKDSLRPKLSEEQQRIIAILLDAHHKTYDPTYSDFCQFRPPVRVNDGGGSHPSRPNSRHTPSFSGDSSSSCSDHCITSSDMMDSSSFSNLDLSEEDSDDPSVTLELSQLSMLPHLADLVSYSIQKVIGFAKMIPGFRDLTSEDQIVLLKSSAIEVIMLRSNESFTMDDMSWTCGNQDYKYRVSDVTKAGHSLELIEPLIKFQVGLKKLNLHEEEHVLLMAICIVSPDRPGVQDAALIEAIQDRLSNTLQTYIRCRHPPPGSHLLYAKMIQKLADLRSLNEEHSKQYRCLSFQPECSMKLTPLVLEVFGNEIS
Summary of the method: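 Fluorescence polarization assay of VDR binding to Alexa 647-labelled SRC2-3 coactivator peptide: 800nM VDR with 5uM LG19078 agonist, compounds, 2 h at room temperature, read Ex 620 nm/Em 688 nm.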

COC(=O)C(=Cc1cc(Br)c(OC)c(Br)c1)C(=O)OC
inactive: Potency [1] | Potency [2] | Potency [3] | Potency [4]

CCOC(=O)CN1C(=O)[C@@]2(CC(C)=C[C@@H](COCc3ccccc3)O2)c2ccccc21
inactive: Potency [1] | Potency [2] | Potency [4]

COc1ccc2c(c1)O[C@@H](c1ccc3c(c1)OCO3)[C@H](OC(=O)Nc1ccc(C)c(Br)c1)C2=O
inactive: Potency [1] | Potency [2] | Potency [4]

COCOc1cc(OC)ccc1C(=O)C=Cc1ccc([N+](=O)[O-])cc1
inactive: Potency [4]
active: Potency [1] 1500 nM | Potency [2] 1690 nM

Cc1ccc(C(=O)OC[C@H]2O[C@H](Cl)C[C@H]2OC(=O)c2ccc(C)cc2)cc1
inactive: Potency [4]
active: Potency [1] 1690 nM

O=C1OC2(CCCCC2)CC2=C1[C@H]1O[C@](CCCCN3C(=O)c4ccccc4C3=O)(Cc3ccccc31)O2
inactive: Potency [4]
active: Potency [1] 1500 nM | Potency [2] 1690 nM | Potency [3] 1.69 µM

COC(=O)C(c1ccc(OC)c(OC)c1)C1c2ccccc2C=C(C)N1C(=O)OC (centres undefined)
inactive: Potency [1] | Potency [2] | Potency [3] | Potency [4]

C[C@@H]1CC[C@H]2C(=O)N3[C@@H](CC[C@@H](C)[C@@H]3c3ccc(-c4ccco4)cc3)C(=O)N2[C@@H]1c1ccc(-c2ccco2)cc1
inactive: Potency [1] | Potency [2] | Potency [3] | Potency [4]

COC(=O)CCC(=O)OC1(C)C(=O)C=C2C=C(C3CC3)N(CCCOC(C)C)C=C2C1=O (centres undefined)
inactive: activity, negative = inhibition [1] -1.07% [at 1.12 µM] | Potency [5] | Potency [6] | Potency [4] | Potency [7] | outcome [8] | outcome [9] | Potency [10] | outcome [11]

COc1ccc(O[C@H]2C=C[C@@H](c3ccccc3)O[C@H]2COC(=O)NCc2cccc3ccccc23)cc1
inactive: Potency [1] | Potency [2] | Potency [4]

COc1ccc(COC(=O)NN=C2C[C@@H](O)[C@@H](O)[C@@H]3[C@H]4C(=O)N(Cc5ccc6c(c5)OCO6)C(=O)[C@@H]4CC[C@H]23)cc1
inactive: Potency [1] | Potency [2] | Potency [3] | Potency [4]

CC[C@@]12C=C(C=Cc3ccccc3)[C@](CC)(C1)[C@H](c1ccccc1)CC2=O
inactive: Potency [4]

CCOC(=O)C1=NO[C@@]2(C=C(Br)C(=O)[C@H]3O[C@H]32)C1
inactive: Potency [6] | Potency [4]
active: Potency [12] 11200 nM | Potency [13] 12600 nM

Cc1cc2c(nc1C)CCCN2CC(O)CN1CCCc2nc(-c3ccc(Br)cc3)ccc21 (centres undefined)
inactive: Potency [1] | Potency [2] | Potency [4]

CC(CCN1CCCc2nc(C)c(C)cc21)=NOC[C@@H](C)[C@H](OCc1ccccc1)C(C)C
inactive: Potency [1] | Potency [4]

CCN1C(=NCc2cccc(Cl)c2)NC(c2cccc(C(F)(F)F)c2)C(C(=O)OC)=C1C (centres undefined)
inactive: Potency [4]

COC(=O)C1=C(C)N(Cc2ccccc2)C(=NCC(C)C)NC1c1cccc(C(F)(F)F)c1 (centres undefined)
inactive: Potency [4]

CC(C)=CCCC(C)=CCON=C1C[C@@H](O)[C@@H](O)[C@@H]2[C@H]3C(=O)N(c4cccc(Oc5ccccc5)c4)C(=O)[C@@H]3CC[C@H]12
inactive: Potency [1] | Potency [2] | Potency [3] | Potency [4]

COc1ccc(O[C@@H]2[C@H](O)CO[C@@H]2C=CC#Cc2ccccc2)cc1
inactive: Potency [1] | Potency [2] | Potency [3] | Potency [4]

CC(=O)OC[C@H]1O[C@H](CCON=C(C)CCN2CCCc3nc(C)c(C)cc32)C=C[C@H]1OC(C)=O
inactive: Potency [1] | Potency [2] | Potency [4]

COc1cccc([C@H]2Oc3ccc(OC)cc3C(=NOCC[C@@H]3C=C[C@H](OC(C)=O)[C@@H](COC(C)=O)O3)[C@H]2O)c1
inactive: Potency [1] | Potency [2] | Potency [3] | Potency [4]

COC(=O)CC1c2ccccc2C(Cc2ccc3c(c2)OCO3)=C(C)N1C(=O)OC (centres undefined)
inactive: Potency [1] | Potency [2] | Potency [4]

COc1ccc2c(c1)C(=O)[C@H](OC(=O)N[C@H]1CCCc3ccccc31)[C@@H](c1ccc(OC)c(Br)c1)O2
inactive: Potency [1] | Potency [4]

CCCCc1cc2c(cn1)C(=O)C(C)(OC(C)=O)C(=O)C2 (centres undefined)
active: Potency [1] 1690 nM | Potency [2] 1690 nM | Potency [3] 2.13 µM and 1.69 µM
inactive: activity, negative = inhibition [1] -3.91% [at 1.12 µM] | Potency [5] | Potency [6] | Potency [4]

C=CCC12C=C(OC)C(=O)C(C1=O)C(c1ccc(OC)cc1)C2C (centres undefined)
inactive: Potency [4]

C=CCOC(=O)C1(C(NC(=O)OC)c2ccccc2)C(=O)Cc2ccccc21 (centres undefined)
inactive: Potency [1] | Potency [2] | Potency [4]

COc1ccc(N2C=C3C(=O)C(C)(OC(=O)C4CCCC4)C(=O)C=C3C=C2c2ccsc2)cc1 (centres undefined)
inactive: activity, negative = inhibition [1] -0.73% [at 1.12 µM] | Potency [2] | Potency [4]

CCCC[C@]12Cc3ccccc3[C@H](O1)c1c(cc(-c3ccccc3)oc1=O)O2
inactive: Potency [4]
active: Potency [1] 1690 nM | Potency [2] 1690 nM | Potency [3] 1.9 µM

CCN(CC)CCCN=C1NC(c2cccc(F)c2)C(C(=O)OC)=C(C)N1Cc1ccccc1 (centres undefined)
inactive: Potency [1] | Potency [2] | Potency [4]

CC1(OC(=O)C2CCCC2)C(=O)C=C2C=C(c3ccsc3)N(Cc3ccc4c(c3)OCO4)C=C2C1=O (centres undefined)
inactive: activity, negative = inhibition [1] -6.6% [at 1.12 µM] | Potency [2] | Potency [3] | Potency [4]

COCOc1ccc(Br)cc1C(=O)C=Cc1ccc2c(c1)OCO2
inactive: Potency [4]

COC(=O)[C@@H]1[C@@H](c2cccc(C(F)(F)F)c2)NC(=O)N(Cc2ccccc2)[C@@H]1C
inactive: Potency [1] | Potency [2] | Potency [3] | Potency [4]

CCCCC1=CC2=CC(=O)C(C)(OC(=O)CCc3ccccc3)C(=O)C2=CO1 (centres undefined)
inactive: Potency [1] | Potency [2] | Potency [3] | Potency [5] | Potency [6] | Potency [4] | outcome [8] | activation [9] 0% [at 17.1 µM] | activity change, negative = inhibition [10] 20.8% [at 12.7 µM] | activity change, negative = inhibition [11] 1.91% [at 30.8 µM]

COC(=O)C[C@H]1c2ccccc2C2=C(C[C@@H](C)[C@H]3C(=O)N(c4ccccc4)C(=O)[C@@H]23)N1C(=O)OC
inactive: activity, negative = inhibition [1] 2.35% [at 1.12 µM] and 0.352% [at 1.12 µM] | Potency [2] | Potency [3] | Potency [4]

COC(=O)C1=C2C=C(C)CC(C)N2C(=O)NC1c1ccccc1 (centres undefined)
inactive: Potency [1] | Potency [2] | Potency [3] | Potency [5] | Potency [4]

COC(=O)[C@H](COC(C)(C)C)NC(=O)O[C@H]1C(=O)c2ccc(OC)cc2O[C@@H]1c1ccc2c(c1)OCO2
inactive: Potency [1] | Potency [2] | Potency [3] | Potency [5] | Potency [4]

CCN1C(=O)N[C@@H](c2cccc(C(F)(F)F)c2)[C@H](C(C)=O)[C@H]1C
inactive: Potency [1] | Potency [2] | Potency [3] | Potency [5] | Potency [4]

CCN1C(=NCc2ccco2)N[C@@H](c2ccccc2)[C@H](C(=O)OC)[C@H]1C
inactive: Potency [1] | Potency [2] | Potency [3] | Potency [5] | Potency [4]

CCN1C(=NCCCOC(C)C)N[C@H](c2ccccc2)[C@H](C(=O)OC)[C@H]1C
inactive: Potency [1] | Potency [2] | Potency [3] | Potency [5] | Potency [4]
